Results filed as inconclusive are left out. Active and inactive are the calls of the source. How the source made its calls: active means hit-call score of the fitted dose curve at least 0.9, where 1 is the maximum; inconclusive means response in the unintended direction; inactive means score below 0.9.
Key:
[1] = biological target: Cellular tumor antigen p53 (Homo sapiens) (UniProt P04637); assay: TOX21_p53_BLA_p2_ratio: Tox21 HCT-116 p53 Agonism Beta-lactamase Assay, Ratio, Phase 2 (AID 2283592)
Outline: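 Read-out is the blue/green (460/530 nm, 405 nm excitation) ratio after 2 h CCF4-AM loading, fitted as gain versus DMSO. Compounds, pinned at 217-fold dilution from DMSO stocks, stayed 16 h on HCT-116 beta-lactamase reporter cells seeded 5 h earlier.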

[2] = TOX21_p53_BLA_p3_viability: Viability Assessment in the Tox21 HCT-116 p53 Agonism Beta-lactamase Assay, Phase 3 (AID 2283593);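 further: cells exposed to compound for 16 h before reading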
Outline: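 HCT-116 cells (4000/well) rested 5 h at 37C, then got DMSO compounds by pin tool (217-fold dilution) for 16 h at 37C, 5% CO2. After the bla read, CellTiter-Glo was added and luminescence read at 30 min, room temperature.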

[3] = biological target: Cellular tumor antigen p53 (Homo sapiens) (UniProt P04637); assay: TOX21_p53_BLA_p3_ratio: Tox21 HCT-116 p53 Agonism Beta-lactamase Assay, Ratio, Phase 3 (AID 2283596)
Outline: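 Cells were seeded at 4000/well, rested 5 h at 37C, then dosed with DMSO compound solutions (217-fold dilution) for 16 h. CCF4-AM substrate was loaded for 2 h at room temperature, and the 460/530 nm emission ratio was fitted for gain of signal versus DMSO.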

[4] = TOX21_p53_BLA_p4_viability: Viability Assessment in the Tox21 HCT-116 p53 Agonism Beta-lactamase Assay, Phase 4 (AID 2283597);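 further: hits lower the luminescence signal meaning cytotoxicity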
Outline: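 Cytotoxicity as reduced cellular ATP (CellTiter-Glo luminescence, 30 min room temperature), measured in the same wells following the CCF4 FRET p53 reading. Human HCT-116 cells received compounds in DMSO (217-fold dilution) for 16 h.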

[5] = biological target: Cellular tumor antigen p53 (Homo sapiens) (UniProt P04637); assay: TOX21_p53_BLA_p5_ratio: Tox21 HCT-116 p53 Agonism Beta-lactamase Assay, Ratio, Phase 5 (AID 2283599)
Outline: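 HCT-116 cells carrying a p53-inducible beta-lactamase reporter were seeded at 4000 cells/well and dosed after 5 h with compound in DMSO (217-fold dilution). After 16 h at 37C, CCF4-AM substrate was added for 2 h, and the 460/530 nm emission ratio was scored as gain-of-signal versus DMSO.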

[6] = biological target: Cellular tumor antigen p53 (Homo sapiens) (UniProt P04637); assay: TOX21_p53_BLA_p4_ratio: Tox21 HCT-116 p53 Agonism Beta-lactamase Assay, Ratio, Phase 4 (AID 2283601)
Outline: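 HCT116 cells carrying an inducible beta-lactamase reporter were plated at 4000 cells/well, rested 5 h, then exposed to compounds in DMSO (217-fold dilution) for 16 h at 37C. CCF4-AM substrate was loaded 2 h at room temperature; 460/530 nm emission ratio scored gain-of-signal versus DMSO.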

[7] = TOX21_p53_BLA_p5_viability: Viability Assessment in the Tox21 HCT-116 p53 Agonism Beta-lactamase Assay, Phase 5 (AID 2283600)
Outline: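 Viability came from CellTiter-Glo ATP luminescence, read after 30 min at room temperature. Before this, HCT-116 p53-bla cells (4000/well) had 16 hours of compound exposure at 37C, with DMSO stocks diluted 217-fold on transfer.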

Measured: AC50

Chain of Cellular tumor antigen p53 (Homo sapiens) (P04637 whole entry, looked up): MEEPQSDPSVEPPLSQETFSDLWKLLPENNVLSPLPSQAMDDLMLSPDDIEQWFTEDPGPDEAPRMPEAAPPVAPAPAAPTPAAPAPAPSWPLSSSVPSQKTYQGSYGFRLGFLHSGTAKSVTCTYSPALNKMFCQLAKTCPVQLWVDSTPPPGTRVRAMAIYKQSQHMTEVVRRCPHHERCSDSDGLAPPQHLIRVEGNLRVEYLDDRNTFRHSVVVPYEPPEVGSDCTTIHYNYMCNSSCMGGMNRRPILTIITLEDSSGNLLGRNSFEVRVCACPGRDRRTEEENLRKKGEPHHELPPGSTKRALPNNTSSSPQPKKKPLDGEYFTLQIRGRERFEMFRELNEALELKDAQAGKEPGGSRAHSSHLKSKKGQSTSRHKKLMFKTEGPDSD

CCCCCCCCCCCCCCC[C@H](O)[C@@H](N)CO
not listed: [7]
inactive: all other assays above

N[C@@H](Cc1cc(I)c(O)c(I)c1)C(=O)O
not listed: [7]
inactive: all other assays above

CCCC(CC)CCCCCCCN (configuration not stated)
active: [2] 81 µM | [3] 79.2 µM
not listed: [5]
inactive: all other assays above

O=C(O)Cc1ccc(Cl)cc1Cl
not listed: [5] | [6]
inactive: all other assays above

CC(=O)O[Si](C)(OC(C)=O)OC(C)=O
not listed: [7]
inactive: all other assays above

C=C(C)C(=O)OCCCC
not listed: [7]
inactive: all other assays above

O=C(O)P(=O)(O)O
not listed: [7]
inactive: all other assays above

O=P(O)(O)OP(=O)(O)O
not listed: [5]
inactive: all other assays above
